Calls of active or inactive are those of the source.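 The calls were made as follows: active = mean z-score across replicates of 1.96 or higher in either the MELAS or the Rieske mutant cell line; inactive = the rest.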

The nature of this experiment: survival rescue of mitochondrial mutant cells in low glucose, primary screen, MELAS cybrids, Rieske KO mouse fibroblasts, CellTiter-Glo (AID 1508586).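 Also: test concentration not given here; z relative to plate mean and SD of compound and empty wells.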 The conditions noted are these: MELAS cybrid survival, CellTiter-Glo 48 h, stronger effect = higher value.
With `COc1cccc(COC2CN(CCc3ccccc3)C(=O)CN(C(=O)CN3CCOC3=O)C2)c1` (stereo not given), the z-score was -0.0866 (inactive). With `Cc1csc(-c2cc(C(=O)NCCN3CCCCC3)cc(S(=O)(=O)N3CCOCC3)c2)c1` the figure was 0.0708 (inactive); with `CC1=C(CCN2CCC3(CC2)C(=O)N(C(C)C)C(=O)N3C)C(C)(C)CCC1`, -0.0598 (inactive).

For `CN1CCN(S(=O)(=O)c2cc(C(=O)NCC3CCCO3)cc(-c3ccccc3)c2)CC1` (stereo not given), the z-score is 0.139 (inactive).

Turning to `CC1=C(C(=O)N2CCc3c(c(C(=O)NCc4nccs4)nn3Cc3ccccc3)C2)OCCO1`, the z-score is -0.132 (inactive). With `CC(=O)c1cccc(-c2cc3c(n(CC=C(C)C)c2=O)CCN(Cc2cnc(N(C)C)s2)C3)c1` the figure was -0.385 (inactive); with `CC(C)CCNc1cc(C(=O)NCCCn2ccnc2)cc(S(=O)(=O)N2CCCC2)c1`, 0.646 (inactive); with `Cc1ccccc1CN[C@H]1C[C@H]2C(=O)N[C@@H]([C@@H](C)O)C(=O)N2C1`, 0.0812 (inactive).

Consider `Cc1ncsc1CCn1nc(C(=O)NC2CC2)c2c1CCN(C(=O)C1Cc3ccccc3O1)C2` (stereo not given), for which the z-score is -0.25. The figure for `CC(C)C[C@H]1C(=O)N2CCN(Cc3cnn(-c4ccccc4)c3)C[C@@H]2C(=O)N1C` is 0.221 (inactive); for `O=c1c(/C=C/c2ccccc2)cc2c(n1Cc1ccccn1)CCN(C1CCOCC1)C2` it is -0.0238 (inactive); for `CC(C)/C=C/CNc1cc(C(=O)NCc2cn3ccccc3n2)cc(S(=O)(=O)NC(C)C)c1` it is 1.64 (inactive). The figure for `C[C@H]1NC(=O)[C@H]2CN(C(=O)Oc3ccc(Cl)cc3)CCN2C1=O` is -0.514 (inactive); for `Cc1ccc(Cl)cc1NC(=O)N[C@H]1C[C@H]2C(=O)N[C@H](C(C)C)C(=O)N2C1` it is -0.17 (inactive); for `O=C1N[C@@H](Cc2c[nH]c3ccccc23)C(=O)N2C[C@@H](NCc3ccccc3Cl)C[C@@H]12` it is -0.311 (inactive). Turning to `C[C@@H](OCc1ccccc1)[C@@H]1NC(=O)[C@H]2CN(C(=O)Oc3ccccc3)CCN2C1=O`, the z-score is -0.153 (inactive). The figure for `Cc1ncc(CNc2cc(C(=O)Nc3cccc(N(C)C)c3)cc(S(=O)(=O)N3CCCC3)c2)[nH]1` is -0.563 (inactive); for `CCn1nc(C(=O)N2CCCC2)c2c1CCC(N1CCN(c3ccccc3OC)CC1)C2` (stereo not given) it is -0.423 (inactive).

Consider `CCc1cc(C(=O)N2CCc3c(c(C(=O)N4CCN(c5ccccc5)CC4)nn3CC)C2)n(C)n1`, for which the z-score is -0.699 (inactive). With `CC(C)CNC(=O)[C@@H]1C[C@H](CN2CCOCC2)CN(Cc2ccccc2)C1` the figure was 0.428 (inactive). With `COCCN1C(=O)N(C)C(=O)C12CCN(Cc1cnc(-c3ccccc3)s1)CC2`, the z-score is -0.0934 (inactive). As for `CC(C)CCNc1cc(C(=O)NCCn2ccnc2)cc(S(=O)(=O)Nc2ccccc2)c1`, the z-score is -0.318 (inactive).

As to `CC(C)C[C@H]1C(=O)N2CCN(Cc3cccc4ncccc34)C[C@@H]2C(=O)N1C`, the z-score was -0.521 (inactive). As for `Cc1csc(-c2cc(C(=O)NCCC3CCCN3C)cc(S(=O)(=O)N3CCOCC3)c2)c1` (stereo not given), the z-score is 4.59 (active).

Take `Cc1nc2sccn2c1CN1CCC2(CC1)C(=O)N(CC(C)C)C(=O)N2CCc1ccccc1`: the z-score was -0.397 (inactive). With `CCc1nc(CNc2cc(C(=O)N[C@H](C)c3ccc(OC)cc3)cc(S(=O)(=O)N(C)C)c2)c(C)[nH]1` the figure was -0.507 (inactive); with `C[C@H](O)[C@H]1NC(=O)[C@@H]2C[C@H](NC(=O)Nc3cccc(F)c3)CN2C1=O`, 0.0941 (inactive); with `CCOC(=O)c1nn(Cc2ccc(OC)cc2)c2c1CN(C(=O)CSc1ncccn1)CC2`, -0.668 (inactive). The figure for `CN(C)CCCNC(=O)[C@@H]1C[C@H](CN2CCOCC2)CN(Cc2ccc3ccccc3c2)C1` is -0.234 (inactive). Regarding `CC(C)CNC(=O)[C@@H]1C[C@H](CN2CCOCC2)CN(Cc2ccc(O)cc2)C1`, the z-score was -0.104 (inactive). For the compound `O=C(Cn1cnnn1)N1CC(=O)N(C2CCCCC2)CC(OCc2ccccc2)C1` (stereo not given), the z-score is -0.326 (inactive). With `CC(C)C[C@H]1NC(=O)[C@H]2CN(C(=O)OCc3ccccc3)CCN2C1=O` the figure was -0.0626 (inactive); with `CCc1cc(C(=O)N2CC(=O)N(Cc3ccc(OC)cc3)CC(OCc3ccncc3)C2)n(C)n1` (stereo not given), -0.128 (inactive). The figure for `COc1cccc(COC2CN(Cc3ccccn3)C(=O)CN(C(=O)c3ccc(C)s3)C2)c1` (stereo not given) is -0.406 (inactive); for `Cc1nn(C)cc1CNc1cc(C(=O)NCc2cn3ccccc3n2)cc(S(=O)(=O)NC(C)C)c1` it is -0.236 (inactive). With `C=CCn1nc(C(=O)N2CCSCC2)c2c1CCC(NCCCSC)C2` (stereo not given) the figure was -0.0452 (inactive); with `CCCCNC(=O)[C@@H]1C[C@H](CN2CCOCC2)CN(CCc2ccccc2)C1`, 1.78 (inactive); with `CNS(=O)(=O)c1cc(NCc2cnc(C)[nH]2)cc(C(=O)Nc2ccc3c(c2)CCC3)c1`, -0.00503 (inactive).

Turning to `COC(=O)CN1C(=O)N(CCc2ccccc2)C2(CCN(Cc3ccc4c(c3)OCCO4)CC2)C1=O`, the z-score is -0.212 (inactive). As for `CCN1C(=O)N(C)C(=O)C12CCN(Cc1cc3oc(C)c(-c4ccccc4)c3cc1OC)CC2`, the z-score was -0.0202 (inactive).

For the origin of these results see PubChem BioAssay.
